Laboratory results published in paper PMC11995724, “Antibiotic target discovery by integrated phenotypic and activity-based profiling of electrophilic fragments” (Cell chemical biology, 2025).
The campaign covered roughly 3,200 compounds. About 110 (3.4%) showed an effect of 50% or more. For the sample, strong results were picked, then their nearest neighbours and some compounds at random.

Test system: T1, V. cholerae SAD30
T1 construct: SAD30
Parameters: species or system S. aureus MSSA476 (TSB) or V. cholerae SAD30 (LB); 384-well bacterial growth screen at 25 uM, OD600 relative to DMSO control
Details: relative growth, OD600, LB; 25 µM; inhibitor

Compound | % of control remaining
CS(=O)(=O)N1CCc2cc(C(=O)CCl)ccc21 [10-B19, 2-chloro-1-(1-methanesulfonyl-2,3-dihydro-1H-indol-5-yl)ethan-1-one] | 18.0791%
O=C1CCc2cc(C(=O)CCl)ccc2N1 [10-M03, 6-(2-chloroacetyl)-1,2,3,4-tetrahydroquinolin-2-one] | 23.534%
C=CC(=O)NC(C)c1cn(-c2ccccc2)nn1 (stereo not drawn) [1-N04, N-[1-(1-phenyl-1H-1,2,3-triazol-4-yl)ethyl]prop-2-enamide] | 110.893%
C=CC(=O)N1CCC(C(=O)N[C@H]2CCC[C@H]2O)CC1 [2-K04, N-[(1S,2R)-2-hydroxycyclopentyl]-1-(prop-2-enoyl)piperidine-4-carboxamide] | 95.9085%
O=C(CCl)Nc1nc2c(s1)CCc1ccccc1-2 [6-D03, 2-chloro-N-{4H,5H-naphtho[1,2-d][1,3]thiazol-2-yl}acetamide] | 105.868%
CN(Cc1ccc(N(C)C)cc1)C(=O)CCl.Cl [5-F06, 2-chloro-N-{[4-(dimethylamino)phenyl]methyl}-N-methylacetamide hydrochloride] | 92.298%
Cc1cc(C=C(C#N)C(N)=O)c(C)n1-c1cccc2ccccc12 [9-I12, 2-cyano-3-[2,5-dimethyl-1-(naphthalen-1-yl)-1H-pyrrol-3-yl]prop-2-enamide] | 52.4133%
O=C1CCc2cc(C(=O)CCl)c(F)cc2N1 [10-O20, 6-(2-chloroacetyl)-7-fluoro-1,2,3,4-tetrahydroquinolin-2-one] | 36.6258%
CC(NC(=O)CCl)C(=O)N1CCCCC1C (stereo not drawn) [5-M06, 2-chloro-N-[1-(2-methylpiperidin-1-yl)-1-oxopropan-2-yl]acetamide] | 96.6691%
C=CC(=O)N1CCC(C(=O)N2CCC[C@H]2c2ncn[nH]2)CC1 [2-D12, 1-{4-[(2S)-2-(1H-1,2,4-triazol-5-yl)pyrrolidine-1-carbonyl]piperidin-1-yl}prop-2-en-1-one] | 91.1223%
O=C(CCl)Cc1ccc(F)cc1 [10-G15, 1-chloro-3-(4-fluorophenyl)propan-2-one] | 95.6945%
C=CC(=O)N1CCCn2cccc2C12CCOCC2 [1-A22, 1-{2',3',4',5'-tetrahydrospiro[oxane-4,1'-pyrrolo[1,2-a][1,4]diazepin]-2'-yl}prop-2-en-1-one] | 107.922%
c1nc(N2CCSSCC2)c2c3c(sc2n1)CCCC3 [10-M22, 3-(1,2,5-dithiazepan-5-yl)-8-thia-4,6-diazatricyclo[7.4.0.0,2,7]trideca-1(9),2,4,6-tetraene] | 79.3298%
O=C(CCl)c1ccccn1 [10-J03, 2-chloro-1-(pyridin-2-yl)ethan-1-one] | 0%
COc1ccc(N2C(=O)C=CC2=O)c([N+](=O)[O-])c1 [10-L11, 1-(4-methoxy-2-nitrophenyl)-2,5-dihydro-1H-pyrrole-2,5-dione] | 30.3916%
O=C(CCl)Nc1ccc(Oc2ccccc2)cc1 [4-J09, 2-chloro-N-(4-phenoxyphenyl)acetamide] | 97.6493%
O=C(O)C(c1ccccc1)N1C(=O)C=CC1=O (centres unmarked) [10-E21, 2-(2,5-dioxo-2,5-dihydro-1H-pyrrol-1-yl)-2-phenylacetic acid] | 103.487%
CC(C)NC(=O)C(C#N)=Cc1cccs1 [8-H15, 2-cyano-N-(propan-2-yl)-3-(thiophen-2-yl)prop-2-enamide] | 71.0401%
COC(=O)c1cc(C(=O)CCl)c(C)o1 [10-G13, methyl 4-(2-chloroacetyl)-5-methylfuran-2-carboxylate] | 43.6392%
N#Cc1ccc2c(c1)CCN2C(=O)CCl [5-N09, 1-(2-chloroacetyl)-2,3-dihydro-1H-indole-5-carbonitrile] | 93.4748%
C=CC(=O)N1CCN(S(=O)(=O)Cc2ccon2)CC1 [1-J07, 1-{4-[(1,2-oxazol-3-yl)methanesulfonyl]piperazin-1-yl}prop-2-en-1-one] | 89.2377%
CCOC(=O)C(C#N)=Cc1ccc(N2C(=O)C=CC2=O)cc1 [10-N11, ethyl 2-cyano-3-[4-(2,5-dioxo-2,5-dihydro-1H-pyrrol-1-yl)phenyl]prop-2-enoate] | 96.6297%
CC(Cl)C(=O)Nc1ccc(Cc2nnc3ncccn23)cc1 (centres unmarked) [7-O22, 2-chloro-N-[4-({[1,2,4]triazolo[4,3-a]pyrimidin-3-yl}methyl)phenyl]propanamide] | 91.0623%
COc1cc2c(cc1NC(=O)C(C)Cl)oc1ccccc12 (stereo not drawn) [6-G09, 2-chloro-N-{4-methoxy-8-oxatricyclo[7.4.0.0,2,7]trideca-1(9),2(7),3,5,10,12-hexaen-5-yl}propanamide] | 55.9674%

Compound | % of control remaining
CN(C)S(=O)(=O)c1cccc(NC(=O)CCl)c1 [4-J08, 2-chloro-N-[3-(dimethylsulfamoyl)phenyl]acetamide] | 94.3714%
O=C(CCl)c1ccc(F)c(F)c1 [10-L13, 2-chloro-1-(3,4-difluorophenyl)ethan-1-one] | 4.208%
CC(Cl)C(=O)NCCC1=CCCCCC1 (centres unmarked) [5-N19, 2-chloro-N-[2-(cyclohept-1-en-1-yl)ethyl]propanamide] | 88.2631%
Cc1ccc2nc(-c3ccc(N4C(=O)C=CC4=O)cc3)sc2c1 [10-K18, 1-[4-(6-methyl-1,3-benzothiazol-2-yl)phenyl]-2,5-dihydro-1H-pyrrole-2,5-dione] | 99.1233%
CC(Cl)C(=O)N1CCN(c2cc(-c3ccccc3F)n[nH]2)CC1 (centres unmarked) [6-N20, 2-chloro-1-{4-[3-(2-fluorophenyl)-1H-pyrazol-5-yl]piperazin-1-yl}propan-1-one] | 84.7853%
Cc1cc(C(=O)CCl)c(C)n1-c1cc(Cl)cc(Cl)c1 [10-I04, 2-chloro-1-[1-(3,5-dichlorophenyl)-2,5-dimethyl-1H-pyrrol-3-yl]ethan-1-one] | 87.746%
CC(C)NC(=O)C(C#N)=Cc1ccc(Cl)cc1 [9-C09, 3-(4-chlorophenyl)-2-cyano-N-(propan-2-yl)prop-2-enamide] | 85.3161%
CC(Cl)C(=O)NCc1csc2ccccc12 (stereo not drawn) [7-C11, N-[(1-benzothiophen-3-yl)methyl]-2-chloropropanamide] | 69.5192%
C=CC(=O)NC1(c2nc(C3CC3)cc(=O)[nH]2)CCCCC1 [3-H13, N-[1-(4-cyclopropyl-6-oxo-1,6-dihydropyrimidin-2-yl)cyclohexyl]prop-2-enamide] | 88.7374%
C=CC(=O)Nc1ccc(C(N)=O)nc1OC [1-E18, 6-methoxy-5-(prop-2-enamido)pyridine-2-carboxamide] | 89.6861%
O=C(CCl)Cc1ccc(Cl)cc1Cl [10-A15, 1-chloro-3-(2,4-dichlorophenyl)propan-2-one] | 22.1313%
O=C(CCl)Nc1ccccc1Sc1ccc(Cl)cc1 [4-O13, 2-chloro-N-{2-[(4-chlorophenyl)sulfanyl]phenyl}acetamide] | 72.9782%
CC1CN(c2ccc(NC(=O)C(C#N)=Cc3ccco3)cc2)CC(C)O1 (centres unmarked) [9-J09, 2-cyano-N-[4-(2,6-dimethylmorpholin-4-yl)phenyl]-3-(furan-2-yl)prop-2-enamide] | 84.3644%
CC(C)c1ccc(CC(=O)CCl)cc1 [10-I17, 1-chloro-3-[4-(propan-2-yl)phenyl]propan-2-one] | 115.644%
Cc1cc(C(=O)CCl)c(C)c(C)c1C [10-I06, 2-chloro-1-(2,3,4,5-tetramethylphenyl)ethan-1-one] | 98.9675%
C=CC(=O)N1CCCC(c2nc(N(C)C)no2)C1 (centres unmarked) [3-A13, 1-{3-[3-(dimethylamino)-1,2,4-oxadiazol-5-yl]piperidin-1-yl}prop-2-en-1-one] | 112.204%
C=CC(=O)N1CCC(C(=O)N[C@]2(C(=O)OC)CC[C@@H](C)CC2)CC1 [3-E17, methyl (1r,4r)-4-methyl-1-[1-(prop-2-enoyl)piperidine-4-amido]cyclohexane-1-carboxylate] | 101.088%
Cc1n[nH]c(C)c1C=C(C#N)C(=O)Nc1cc(Cl)cc(Cl)c1 [8-M08, 2-cyano-N-(3,5-dichlorophenyl)-3-(3,5-dimethyl-1H-pyrazol-4-yl)prop-2-enamide] | 68.3209%
Cc1cc(C(=O)C(C)Cl)c(C)n1-c1ccc(OC(F)F)cc1 (centres unmarked) [10-E10, 2-chloro-1-{1-[4-(difluoromethoxy)phenyl]-2,5-dimethyl-1H-pyrrol-3-yl}propan-1-one] | 97.7206%
COc1cc([N+](=O)[O-])ccc1NC(=O)C(C)Cl (centres unmarked) [4-K12, 2-chloro-N-(2-methoxy-4-nitrophenyl)propanamide] | 93.5087%
COc1cccc(N2C(=O)C=CC2=O)c1 [10-K03, 1-(3-methoxyphenyl)-2,5-dihydro-1H-pyrrole-2,5-dione] | 23.8457%
C=CCNC(=O)C(C#N)=Cc1ccc(C)s1 [9-F05, 2-cyano-3-(5-methylthiophen-2-yl)-N-(prop-2-en-1-yl)prop-2-enamide] | 77.8382%
CCc1nocc1CN(C)C(=O)CCl [5-B11, 2-chloro-N-[(3-ethyl-1,2-oxazol-4-yl)methyl]-N-methylacetamide] | 90.6168%
